# Test results as given in PubChem BioAssay (NCATS).
# Records with an inconclusive call do not appear. Entries that show only a call come without a potency. Activity calls are given as the source filed them. Unless noted, calls come from the whole dose curve; as a rule, active = well fitted curve in the direction sought with a large enough effect; inconclusive = small, poorly fitted or top-dose-only effect, or another doubt; inactive = no such curve, though single readings can be large; an effect the other way counts as inactive or inconclusive.
# Experiments:
# [1] = target: Mitogen-activated protein kinase 10 (Mus musculus) (UniProt Q61831); test: JNK3 AlphaScreen Assay (AID 530; active = well fitted curve in either direction with a large enough effect, not every such curve was filed as active;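 note: kinase came from lysate of stimulated human HepG2 cells; signal reports phosphorylation of biotinylated GST-cJun 1-79 at Ser73 with 10 µM ATP; series mostly up to about 57 µM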)
# How it was run: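 Room-temperature AlphaScreen kinase assay; pre-activated HepG2 lysate as JNK3 source, biotin-GST-cJun(1-79) substrate, 10 uM ATP, compound 15 min preincubation.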
# [2] = target: 3',5'-cyclic-AMP phosphodiesterase 4B (Homo sapiens) (UniProt Q07343); test: qHTS Assay for Inhibitors of PDE-IV (AID 607; active = well fitted activation curve with a large enough effect in the main read-out, with a control signal flat, not every such curve was filed as active)
# 3',5'-cyclic-AMP phosphodiesterase 4B (Homo sapiens), sequence (Q07343 whole entry, looked up): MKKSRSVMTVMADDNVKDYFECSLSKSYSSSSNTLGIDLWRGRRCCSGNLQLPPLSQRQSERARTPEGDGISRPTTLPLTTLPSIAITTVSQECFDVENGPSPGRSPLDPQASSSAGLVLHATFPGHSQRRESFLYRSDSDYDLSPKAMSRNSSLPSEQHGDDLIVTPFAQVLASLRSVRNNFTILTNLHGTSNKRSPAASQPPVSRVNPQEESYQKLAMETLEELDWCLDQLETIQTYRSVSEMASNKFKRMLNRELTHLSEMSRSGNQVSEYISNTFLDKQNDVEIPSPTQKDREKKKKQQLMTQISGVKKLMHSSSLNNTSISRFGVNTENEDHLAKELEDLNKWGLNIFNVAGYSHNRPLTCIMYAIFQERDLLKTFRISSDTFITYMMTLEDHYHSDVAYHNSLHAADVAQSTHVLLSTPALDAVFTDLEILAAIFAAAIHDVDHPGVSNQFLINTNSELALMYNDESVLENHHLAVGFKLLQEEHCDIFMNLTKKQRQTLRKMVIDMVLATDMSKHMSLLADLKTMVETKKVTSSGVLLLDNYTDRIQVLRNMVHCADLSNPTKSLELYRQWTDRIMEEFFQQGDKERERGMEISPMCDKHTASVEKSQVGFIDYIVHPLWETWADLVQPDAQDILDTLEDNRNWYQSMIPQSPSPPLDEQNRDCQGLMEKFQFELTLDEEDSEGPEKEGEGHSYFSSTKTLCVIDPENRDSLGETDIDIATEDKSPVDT
# How it was run: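 Cell-based read-out of cAMP via a modified cyclic nucleotide-gated channel and membrane potential dye (535/590 nm) in HEK293 cells expressing PDE4 endogenously. Compounds tested up to 22.9 uM final; 100 uM RO 20-1724 reference.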
# [3] = target: Cytochrome P450 2C9 (Homo sapiens) (UniProt P11712); test: qHTS Assay for Inhibitors and Substrates of Cytochrome P450 2C9 (AID 883); note: potency is the fitted concentration of half-maximal effect; nearly all actives have a fitted effect of over 60% in size
# Cytochrome P450 2C9 (Homo sapiens), sequence (P11712 whole entry, looked up): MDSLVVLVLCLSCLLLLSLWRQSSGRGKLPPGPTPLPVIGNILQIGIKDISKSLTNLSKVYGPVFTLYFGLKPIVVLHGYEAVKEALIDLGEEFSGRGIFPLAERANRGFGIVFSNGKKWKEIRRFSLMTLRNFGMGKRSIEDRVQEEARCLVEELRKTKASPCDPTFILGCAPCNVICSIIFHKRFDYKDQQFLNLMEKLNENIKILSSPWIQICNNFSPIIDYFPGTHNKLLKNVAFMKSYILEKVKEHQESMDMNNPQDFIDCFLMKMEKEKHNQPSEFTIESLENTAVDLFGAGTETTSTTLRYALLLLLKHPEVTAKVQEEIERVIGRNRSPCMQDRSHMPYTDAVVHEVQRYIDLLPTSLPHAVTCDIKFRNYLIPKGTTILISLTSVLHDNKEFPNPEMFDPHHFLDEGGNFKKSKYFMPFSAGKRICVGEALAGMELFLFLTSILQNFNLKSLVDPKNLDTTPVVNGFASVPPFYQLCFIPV
# How it was run: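 Turnover of Luciferin-H (100uM, KM) by 10nM human CYP2C9 was measured over 60 min at 37C with NADPH regeneration; inhibitors and some substrates reduce luminescence. Data normalized to sulphaphenazole 57uM.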
# [4] = target: Cytochrome P450 3A4 (Homo sapiens) (UniProt P08684); test: qHTS Assay for Inhibitors and Substrates of Cytochrome P450 3A4 (AID 884); note: nearly all actives have a fitted effect of over 50% in size; note: potency is the fitted concentration of half-maximal effect
# Cytochrome P450 3A4 (Homo sapiens), sequence (P08684 whole entry, looked up): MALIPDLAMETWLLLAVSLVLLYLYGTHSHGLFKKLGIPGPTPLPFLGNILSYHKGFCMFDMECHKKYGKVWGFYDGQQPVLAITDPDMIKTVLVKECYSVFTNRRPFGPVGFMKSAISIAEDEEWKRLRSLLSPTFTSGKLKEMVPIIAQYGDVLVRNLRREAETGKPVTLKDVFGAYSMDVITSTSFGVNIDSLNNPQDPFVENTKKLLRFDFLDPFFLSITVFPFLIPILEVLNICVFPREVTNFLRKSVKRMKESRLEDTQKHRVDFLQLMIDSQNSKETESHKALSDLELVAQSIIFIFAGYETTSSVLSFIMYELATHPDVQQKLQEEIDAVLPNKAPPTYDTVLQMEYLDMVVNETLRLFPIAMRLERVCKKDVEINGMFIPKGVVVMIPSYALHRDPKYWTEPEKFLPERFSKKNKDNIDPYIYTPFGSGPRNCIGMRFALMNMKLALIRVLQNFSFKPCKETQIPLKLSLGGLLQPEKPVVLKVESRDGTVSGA
# How it was run: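 20 nM human CYP3A4 with 25 uM Luciferin-PPXE (at KM) in 200 mM KPO4, preincubated 10 min with compound; NADPH regeneration started a 60 min RT reaction. Luciferin detected by luminescence, normalized to 57 uM ketoconazole as full inhibition.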
# [5] = target: Cytochrome P450 3A4 (Homo sapiens) (UniProt P08684); test: qHTS Assay for Activators of Cytochrome P450 3A4 (AID 885); note: nearly all actives have a fitted effect of over 65% in size
# How it was run: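 Signal was normalized against complete inhibition by 57 uM ketoconazole. The reaction used 20nM CYP3A4 with 25uM Luciferin-PPXE, 10-min compound preincubation and a 60-min NADPH-supported step at RT.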
# [6] = target: Cytochrome P450 2C19 (Homo sapiens) (UniProt P33261); test: qHTS Assay for Inhibitors and Substrates of Cytochrome P450 2C19 (AID 899); note: potency is the fitted concentration of half-maximal effect; nearly all actives have a fitted effect of over 60% in size
# Cytochrome P450 2C19 (Homo sapiens), sequence (P33261 whole entry, looked up): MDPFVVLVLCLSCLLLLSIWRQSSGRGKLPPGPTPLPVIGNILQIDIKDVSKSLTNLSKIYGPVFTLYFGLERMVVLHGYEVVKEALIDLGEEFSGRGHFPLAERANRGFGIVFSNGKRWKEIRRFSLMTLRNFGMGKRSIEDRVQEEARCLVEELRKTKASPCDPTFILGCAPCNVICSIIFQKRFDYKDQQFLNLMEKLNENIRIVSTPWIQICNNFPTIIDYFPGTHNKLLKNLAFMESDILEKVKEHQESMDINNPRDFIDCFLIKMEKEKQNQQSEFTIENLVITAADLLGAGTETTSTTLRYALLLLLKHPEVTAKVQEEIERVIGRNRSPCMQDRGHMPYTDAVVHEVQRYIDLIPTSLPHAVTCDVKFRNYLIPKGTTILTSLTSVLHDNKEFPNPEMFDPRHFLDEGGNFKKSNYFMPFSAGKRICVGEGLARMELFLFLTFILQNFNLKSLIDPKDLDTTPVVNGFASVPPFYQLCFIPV
# How it was run: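 Reactions contain 5nM enzyme, 10uM Luciferin-H EGE (KM) and 50mM KPO4; compound preincubates 10 min at 37C, NADPH regeneration starts turnover for 60 min. Luminescence after detection reagent gives activity.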
smiles,measurement,setting,value
COC(=O)[C@@]1(Cc2ccccc2)[C@H]2c3cc(C(=O)N(C)C)n(Cc4c(CO)[nH]cc(C)c4=O)c3C[C@H]2CN1C(=O)c1ccccc1,outcome,[1],inactive
same,outcome,[2],inactive
same,Potency,[3],0.631 µM (active)
same,Potency,[4],1.58 µM (active)
same,Potency,[5],inactive
same,Potency,[6],3.16 µM (active)
COC(=O)[C@@]1(Cc2ccccc2)[C@H]2c3cc(C(=O)N(C)C)n(Cc4ccc(O)c(OC)c4)c3C[C@H]2CN1C(=O)c1ccccc1,outcome,[1],inactive
same,outcome,[2],inactive
COC(=O)N1[C@H](Cc2ccccc2)C=C[C@]1(C)C(=O)O,outcome,[1],inactive
same,Potency,[4],inactive
CNC(=O)[C@@]1(Cc2ccccc2)C=C[C@@H](C)N1C(C)=O,outcome,[1],inactive
same,Potency,[4],inactive
CC(C)CC1(C(=O)O)C=CCN1C(=O)c1ccccc1 (configuration not stated),outcome,[1],inactive
same,Potency,[4],inactive
COC(=O)[C@@]1(Cc2ccccc2)[C@H]2c3cc(C(=O)N(C)C)n(Cc4cc(F)c(F)c(F)c4)c3C[C@H]2CN1C(=O)c1ccccc1,outcome,[1],inactive
same,outcome,[2],inactive
CC(Cc1ccccc1)C(=O)Nc1ccccc1 (configuration not stated),outcome,[1],inactive
same,Potency,[4],inactive
COC(=O)CNC(=O)[C@@]1(Cc2ccccc2)C=C[C@@H](C)N1C(=O)c1ccccc1,outcome,[1],inactive
same,Potency,[4],inactive
COC(=O)C1(C)C=CCN1C(=O)c1ccccc1 (configuration not stated),outcome,[1],inactive
same,Potency,[4],inactive
CC1=C(C(=O)OCc2ccccc2)C(c2cccc([N+](=O)[O-])c2)NC(=O)N1CCCCCC(=O)O (configuration not stated),outcome,[1],inactive
same,Potency,[4],inactive
COC(=O)[C@@]1(Cc2ccccc2)C=C[C@@H](C)N1C(=O)c1ccccc1,outcome,[1],inactive
same,Potency,[4],inactive
C[C@H](CO)NC(=O)[C@H](C)[C@@H]1C[C@@]1(C)[C@@H](NC(=O)OCc1ccccc1)c1ccccc1,outcome,[1],inactive
same,outcome,[2],inactive
same,Potency,[4],5.01 µM (active)
same,Potency,[5],inactive
COCCNC(=O)[C@H](C)[C@@H]1C[C@@]1(C)[C@@H](NC(=O)OCc1ccccc1)c1ccccc1,outcome,[1],inactive
same,outcome,[2],inactive
same,Potency,[4],7.94 µM (active)
same,Potency,[5],inactive
same,Potency,[6],3.16 µM (active)
CO[C@H]1OC[C@@]2(C)[C@@H]3C4=C(CN2C(=O)OC(C)(C)C)[C@H](C)[C@H](CO)[C@H](CO)[C@H]4CC[C@H]13,outcome,[1],inactive
same,outcome,[2],inactive
same,Potency,[5],inactive
COC(=O)c1ccc(C(NC(=O)OCc2ccccc2)/C(F)=C/[C@@H](C)C(=O)N(C)Cc2cccnc2)cc1 (some centres not stated),outcome,[1],inactive
same,Potency,[4],2 µM (active)
COCCNC(=O)[C@H](C)[C@H]1C[C@]1(C)[C@H](NC(=O)OCc1ccccc1)c1ccccc1,outcome,[1],inactive
same,outcome,[2],inactive
same,Potency,[4],3.16 µM (active)
same,Potency,[5],inactive
COCCNC(=O)C1(C)C=CCN1C(C)=O (configuration not stated),outcome,[1],inactive
same,Potency,[4],inactive
COC(=O)[C@@]1(Cc2ccc(OC)cc2)[C@@H]2[C@@H](CC(=O)[C@H]2CC(=O)C(=O)N(C)C)CN1C(=O)c1ccccc1,outcome,[1],inactive
same,outcome,[2],inactive
same,Potency,[5],inactive
COC(=O)N1CC=CC1(C)C(=O)NCC1CC1 (configuration not stated),outcome,[1],inactive
same,Potency,[4],inactive
COC(=O)[C@@]1(Cc2ccc(OC)cc2)[C@H]2c3cc(C(=O)N4CCCC4)n(Cc4nc5ccccc5[nH]4)c3C[C@H]2CN1C(=O)c1ccccc1,outcome,[1],inactive
same,outcome,[2],inactive
same,Potency,[4],2 µM (active)
same,Potency,[5],inactive
CN(C)C(=O)[C@@H]1C[C@H]1[C@@H](NC(=O)OCc1ccccc1)c1ccccc1,outcome,[1],inactive
same,Potency,[4],10 µM (active)
COC(=O)N1CC=CC1(C)C(=O)O (configuration not stated),outcome,[1],inactive
same,Potency,[4],inactive
CC(Cc1ccccc1)C(=O)N1CCN(C)CC1 (configuration not stated),outcome,[1],inactive
same,Potency,[4],inactive
CC(Cc1ccccc1)C(=O)N(C)Cc1ccccc1 (configuration not stated),outcome,[1],inactive
same,Potency,[4],inactive
COC(=O)[C@@]1(Cc2ccccc2)[C@H]2c3cc(C(=O)N4CCCC4)[nH]c3C[C@H]2CN1C(=O)c1ccccc1,outcome,[1],inactive
same,outcome,[2],inactive
same,Potency,[4],2.51 µM (active)
same,Potency,[5],inactive
same,Potency,[6],0.501 µM (active)
CCC/C=C(\CCC)C(NS(C)(=O)=O)c1ccccc1 (configuration not stated),outcome,[1],inactive
same,outcome,[2],inactive
same,Potency,[5],inactive
same,Potency,[6],7.94 µM (active)
COCCNC(=O)[C@@]1(Cc2ccccc2)C=C[C@@H](C)N1C(=O)OC,outcome,[1],inactive
same,Potency,[4],inactive
CCCn1c(C)nc2c(NCCCN(C)C)nc(C)nc21,outcome,[1],inactive
same,Potency,[4],inactive
COC(=O)[C@@]1(Cc2ccc(F)cc2)[C@H]2c3cc(C(=O)N4CCCC4)n(CCc4c[nH]c5ccc(OC)cc45)c3C[C@H]2CN1C(=O)c1ccccc1,outcome,[1],inactive
same,outcome,[2],inactive
same,Potency,[5],inactive
same,Potency,[6],7.94 µM (active)
CNC(=O)C1(C)C=CCN1C(=O)OC (configuration not stated),outcome,[1],inactive
same,Potency,[4],inactive
COC(=O)c1ccc(C(NC(=O)OCc2ccccc2)/C(=C/[C@@H](C)C(=O)NCc2cc(C)n(C)n2)c2cccnc2)cc1 (some centres not stated),outcome,[1],inactive
same,Potency,[4],inactive
C[C@H]1C2=C3C(CC[C@H]4C(OCc5ccc(F)cc5C(F)(F)F)OC[C@](C)([C@@H]34)N(C(=O)OC(C)(C)C)C2)C2COC(=O)OCC21 (some centres not stated),outcome,[1],inactive
same,outcome,[2],inactive
same,Potency,[5],inactive
